This note sets out measurements from PubChem BioAssay (Tox21).

Test [1] is described as follows: qHTS assay to identify small molecule antagonists of the glucocorticoid receptor (GR) signaling pathway - cell viability counter screen (AID 720693). Further: nearly all actives have a fitted effect of over 55% in size. Further: potency means the concentration at half of the fitted maximal effect. The following applies: GR-bla HeLa viability, CellTiter-Glo luminescence, 18 h, with 5 nM dexamethasone present; series mostly up to 58.5 µM. On the technique in general: qHTS replaces the single test concentration by a dilution series.

Test [2] can be described thus: qHTS assay for identifying genotoxic compounds that show differential cytotoxicity against isogenic chicken DT40 cell lines with known DNA damage response pathways - wild type cell line (AID 743012). Further: nearly all actives have a fitted effect of over 60% in size. Further: potency means the concentration at half of the fitted maximal effect. The following applies: DT40 wild type chicken cells viability, CellTiter-Glo, 40 h; series mostly up to 68.4 µM. Summed up:
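Viability of DNA repair-proficient chicken DT40 cells was assessed by CellTiter-Glo luminescence following 40 h compound exposure at 37 C/5% CO2.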

The nature of test [3]: qHTS assay for identifying genotoxic compounds that show differential cytotoxicity against isogenic chicken DT40 cell lines with known DNA damage response pathways - Rad54/Ku70 mutant cell line (AID 743015). Further: nearly all actives have a fitted effect of over 60% in size. Further: potency means the concentration at half of the fitted maximal effect. The following applies: DT40 Rad54/Ku70 mutant viability, CellTiter-Glo, 40 h; series mostly up to 66.8 µM.
The nature of test [4]: qHTS assay to identify small molecule antagonists of the androgen receptor (AR) signaling pathway - cell viability counter screen (AID 743033; further: nearly all actives have a fitted effect of over 45% in size; further: potency means the concentration at half of the fitted maximal effect). The following applies: AR-bla HEK293 viability, CellTiter-Glo luminescence, 16 h; series mostly up to 58.5 µM.
The nature of test [5]: qHTS assay to identify small molecule antagonists of the androgen receptor (AR) signaling pathway using the MDA cell line - cell viability counter screen (AID 743041; further: nearly all actives have a fitted effect of over 45% in size). The settings on record: MDA-kb2 viability, CellTiter-Fluor, 16 h, cells co-treated with R1881 androgen agonist; series mostly up to 70.3 µM. In short, it runs like this: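 Cytotoxicity counter screen: MDA-kb2 AR-luc cells, compound + R1881, 16 h, 37C, 0% CO2; CellTiter-Fluor added at 15.5 h, fluorescence read after 30 min.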

The target of test [6] is Androgen receptor (Homo sapiens) (UniProt P10275). The experiment in a line: qHTS assay to identify small molecule antagonists of the androgen receptor (AR) signaling pathway (AID 743035; active means well fitted inhibition curve with a large enough effect in the signal ratio in the repeat runs, not every such curve was filed as active; the % refers to the signal ratio; further: potency means the concentration at half of the fitted maximal effect). The settings on record: HEK293 AR-UAS-bla, R1881-stimulated, beta-lactamase FRET, 16 h; series mostly up to 58.5 µM. Summed up: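 Reporter HEK293 cells were exposed to compounds and R1881 overnight (16 h, 37C); beta-lactamase activity was then quantified by FRET fluorescence.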
Chain of Androgen receptor (Homo sapiens) (P10275 whole entry, looked up): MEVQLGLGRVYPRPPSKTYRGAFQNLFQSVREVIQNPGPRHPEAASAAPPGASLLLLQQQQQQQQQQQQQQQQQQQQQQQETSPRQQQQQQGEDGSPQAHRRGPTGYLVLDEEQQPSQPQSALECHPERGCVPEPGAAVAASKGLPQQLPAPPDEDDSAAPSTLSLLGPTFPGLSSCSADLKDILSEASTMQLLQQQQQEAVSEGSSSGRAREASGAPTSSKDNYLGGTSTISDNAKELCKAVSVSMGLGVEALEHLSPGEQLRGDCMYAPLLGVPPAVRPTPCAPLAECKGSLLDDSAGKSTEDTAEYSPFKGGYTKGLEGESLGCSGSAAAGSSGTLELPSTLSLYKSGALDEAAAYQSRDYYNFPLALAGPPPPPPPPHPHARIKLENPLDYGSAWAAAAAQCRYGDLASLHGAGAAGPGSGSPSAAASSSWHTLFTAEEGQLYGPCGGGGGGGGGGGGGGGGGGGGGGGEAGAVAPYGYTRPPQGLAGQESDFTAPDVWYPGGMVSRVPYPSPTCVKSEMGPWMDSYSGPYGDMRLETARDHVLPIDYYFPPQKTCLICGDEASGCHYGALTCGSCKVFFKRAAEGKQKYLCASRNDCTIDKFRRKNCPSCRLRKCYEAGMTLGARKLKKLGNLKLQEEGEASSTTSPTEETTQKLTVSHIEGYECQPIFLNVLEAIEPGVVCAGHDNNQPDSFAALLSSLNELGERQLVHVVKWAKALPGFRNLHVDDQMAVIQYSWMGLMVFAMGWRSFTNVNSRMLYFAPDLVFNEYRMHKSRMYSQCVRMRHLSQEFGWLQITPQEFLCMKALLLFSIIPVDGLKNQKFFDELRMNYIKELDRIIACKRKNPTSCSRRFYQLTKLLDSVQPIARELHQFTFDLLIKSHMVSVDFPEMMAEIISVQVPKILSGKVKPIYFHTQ

Test [7] has the same target. The experiment in a line: qHTS assay to identify small molecule agonists of the androgen receptor (AR) signaling pathway (AID 743036; active means well fitted activation curve with a large enough effect in the signal ratio in the repeat runs, with a control signal flat, not every such curve was filed as active; the % refers to the signal ratio; further: potency means the concentration at half of the fitted maximal effect). The settings on record: HEK293 AR-UAS-bla GripTite, beta-lactamase FRET ratio, 16 h; series mostly up to 62.4 µM. Summed up: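 AR-bla HEK293 cells, 2,000/well; 4 h preincubation 37C/5% CO2; compound (DMSO) 16 h at 37C; LiveBLAzer B/G FRET substrate 2 h RT; fluorescence intensity read-out.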

Test [8] has the same target. The experiment in a line: qHTS assay to identify small molecule antagonists of the androgen receptor (AR) signaling pathway using the MDA cell line (AID 743042; further: nearly all actives have a fitted effect of over 55% in size; further: potency means the concentration at half of the fitted maximal effect). The following applies: MDA-kb2 AR-luc, MMTV luciferase, R1881 antagonist, 16 h; series mostly up to 70.3 µM. Summed up:
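MDA-kb2 breast carcinoma cells carrying MMTV-luciferase (AR/GR responsive) were co-treated with compounds and the agonist R1881 for 16 h at 37C. Inhibition read as ONE-Glo luminescence; CellTiter-Fluor fluorescence measured in parallel for cytotoxicity.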

A short description of test [9]: qHTS assay for identifying genotoxic compounds that show differential cytotoxicity against isogenic chicken DT40 cell lines with known DNA damage response pathways - Rev3 mutant cell line (AID 743014). Further: nearly all actives have a fitted effect of over 55% in size. Further: potency means the concentration at half of the fitted maximal effect. The settings on record: chicken DT40 Rev3-/- viability, CellTiter-Glo, 40 h; series mostly up to 68.4 µM.
For test [10], the target named is Androgen receptor (Homo sapiens) (UniProt P10275). Kind of test: qHTS assay to identify small molecule agonists of the androgen receptor (AR) signaling pathway using the MDA cell line (AID 743040; further: nearly all actives have a fitted effect of over 20% in size; further: potency means the concentration at half of the fitted maximal effect). The following applies: MDA-kb2 AR-luc cells, MMTV luciferase, 16 h; series mostly up to 70.3 µM. Summed up:
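Luciferase read-out, ONE-Glo, 30 min RT. Cells: MDA-kb2 AR-luc, MMTV promoter with AR and GR response elements. Compound exposure 16 h, 37C, 0% CO2, after 5 h pre-incubation. qHTS agonist mode.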

Where “and” joins values, the source holds several entries; their conditions need not be identical. Equal entries are not always repeated. Results filed as inconclusive are left out. Calls of active or inactive are those of the source. Unless noted, the call rests on the fitted dose curve; in most records, active means well fitted curve in the direction sought with a large enough effect in the repeat runs; inconclusive means weak or mixed curves; inactive means no such curve, though single readings can be large; an effect the other way counts as inactive or inconclusive.

Regarding `CCCCCCc1ccc(-c2ccc(C#N)cc2)cc1`, the Potency result in [1], in test [2], in test [3], in [4] and in test [5] was “inactive” in each case.

`CN1CCN(C(c2ccccc2)c2ccccc2)CC1`: the Potency result in test [6], in [7] and in test [8] was “inactive” throughout.

Consider `COc1ccc(-c2nc3ccc(C4=NNC(=O)CC4C)cc3[nH]2)cc1` (centres undefined), for which the Potency in test [6] is 19 µM (active). Besides, the Potency entry in test [8] is “inactive”.

In the case of `Cc1cccc(Nc2ccccc2)c1`, the Potency result in test [7] was “inactive”.

`c1cc(CCCc2ccncc2)ccn1`: the Potency entry in test [1], in [4] and in [5] was “inactive” each time.

`C=C1C(=C/C=C2\CCC[C@]3(C)[C@@H]([C@H](C)/C=C/[C@@H](O)C4CC4)CC[C@@H]23)C[C@@H](O)C[C@@H]1O`: the Potency in test [2] is 11.9 µM (active); in test [9] it was 11.9 µM (active); in [3], 13.3 µM (active); in test [8] it was 26.6 µM (active). Besides, the Potency result in test [7] and in [10] was “inactive” throughout.

In the case of `COC(=O)C1=C(C)NC(COC(N)=O)=C(C(=O)OC(C)C)C1c1cccc(Cl)c1Cl` (centres undefined), the Potency is 23.7 µM (active) in [2], 23.7 µM (active) in test [3] and 10.7 µM (active) in test [7]. Further, the Potency entry in test [4], in test [10], in [5] and in [8] was “inactive” throughout.

In the case of `CCC(=O)O[C@]1(C(=O)CCl)[C@@H](C)C[C@H]2[C@@H]3CCC4=CC(=O)C=C[C@]4(C)[C@@]3(F)[C@@H](O)C[C@@]21C`, the Potency in [2] was 13.3 µM (active); in test [9], 2.37 µM (active); in test [3], 29.8 µM (active); in test [6], 7.56 µM (active); in test [10], 0.0019 µM (active). Further, the Potency entry in test [5] and in [8] was “inactive” each time.

Turning to `COS(=O)(=O)C(F)(F)F`, the Potency result in test [1] and in test [3] was “inactive” throughout.

As to `Cc1cc(C(=O)O)ccc1[N+](=O)[O-]`, the Potency result in [2], in test [3] and in test [5] was “inactive” each time.

`C[Si](C)(CCCN)O[Si](C)(C)CCCN`: the Potency entry in test [1], in test [4] and in [5] was “inactive” in each case.

For `C[N+]1(C)CCC(OC(=O)C(O)(c2ccccc2)C2CCCC2)C1` (centres undefined), the Potency entry in [1], in test [4] and in [5] was “inactive” each time.

As to `Cc1ccc(N=Nc2c(O)c(C(=O)O)cc3ccccc23)c(S(=O)(=O)O)c1`, the Potency result in [1] and in [5] was “inactive” each time. In test [3], the Potency is 13.3 µM (active).

As to `CCCCC(=O)OCC(=O)[C@H]1[C@H](C)C[C@H]2[C@@H]3C[C@H](F)C4=CC(=O)C=C[C@]4(C)[C@@]3(F)[C@@H](O)C[C@@]21C`, the Potency result in test [1], in test [4], in test [5] and in test [8] was “inactive” in each case. Also, the Potency in [10] was 0.0047 µM (active).

Consider `CC(C)C[C@H]1C(=O)N2CCC[C@H]2[C@]2(O)O[C@](NC(=O)[C@@H]3C=C4c5cccc6[nH]c(Br)c(c56)C[C@H]4N(C)C3)(C(C)C)C(=O)N12`, for which the Potency is 5.31 µM (active) and 11.6 µM (active) in [2]; 10.6 µM (active) and 7.34 µM (active) in test [9]; 7.5 µM (active) and 10.4 µM (active) in test [3]. The Potency entry in test [4] and in [5] was “inactive” in each case.

For the molecule `O=S(c1cc(Cl)cc(Cl)c1O)c1cc(Cl)cc(Cl)c1O`, the Potency result in test [4], in test [10], in test [5] and in test [8] was “inactive” each time.

As for `CCC(CC)Nc1ccc(C)c(C)c1`, the Potency entry in [1] and in test [5] was “inactive” each time.

As for `O=C(Nc1ccc(S(=O)(=O)N2CCOCC2)cc1)c1cc(Cl)ccc1NS(=O)(=O)c1ccc(Cl)s1`, in test [1], the Potency was 16.9 µM (active). The Potency entry in test [4] and in test [5] was “inactive” throughout.

Turning to `Nc1cccc([N+](=O)[O-])c1`, the Potency entry in [2], in test [9], in test [3], in test [4], in [6] and in [7] was “inactive” each time. Further, the Potency entry in test [10], in [5] and in [8] was “inactive” in each case.

On to `CCc1cc(C2=C(C(=O)O)N(c3ccccc3C(F)(F)F)S(=O)(=O)c3ccccc32)cc2c1OCO2`, for which the Potency result in test [1], in test [4] and in [5] was “inactive” each time.

Turning to `CCOc1ccc(N)c([N+](=O)[O-])c1`, the Potency entry in test [1], in test [3] and in [4] was “inactive” throughout.

With `CCOCC(O)COc1ccc(NC(=O)CC[S+](C)C)cc1` (centres undefined), the Potency entry in [1], in test [3], in test [4] and in test [5] was “inactive” each time.

Take `c1ccc(C(O[C@H]2CCCN(CCc3ccc4c(c3)OCO4)C2)c2ccccc2)cc1`: the Potency was 23.7 µM (active) in [2], 29.8 µM (active) in test [9] and 29.8 µM (active) in test [3]. Moreover, the Potency entry in test [4] and in test [5] was “inactive” in each case.

Consider `OC(C#CCN1CCCC1)(c1ccccc1)c1ccccc1`, for which the Potency entry in [1], in [4] and in test [5] was “inactive” in each case. For the same molecule, in [3], the Potency is 26.6 µM (active).

As for `CCCCCCCCCCCCN1CCCCCC1=O`, the Potency result in test [1], in test [4] and in [5] was “inactive” in each case.

Take `Cc1oc(-c2ccccc2)nc1CCOc1cccc2c1ccn2CCC(=O)O`: the Potency result in test [1], in test [4] and in [5] was “inactive” in each case.

As to `CCOC(=O)Cc1cccc2ccccc12`, the Potency result in [1], in test [3], in test [4] and in [5] was “inactive” in each case.

Turning to `CC(=O)OC[C@H]1O[C@@H](n2ncc(=O)[nH]c2=O)[C@H](OC(C)=O)[C@@H]1OC(C)=O`, the Potency result in test [1], in test [10], in [5] and in [8] was “inactive” each time. Further, the Potency in [3] was 1.06 µM (active); in test [6], 5.35 µM (active).

For the molecule `COc1cc(Cl)c(OC)cc1N`, the Potency entry in [1], in test [4] and in test [5] was “inactive” in each case.

Consider `CN1CCC(=C2c3ccccc3Sc3ccccc32)CC1`, for which the Potency was 5.31 µM (active) in test [2]; 5.96 µM (active) in test [9]; 8.41 µM (active) in [3]; 23.9 µM (active) in test [4]; 26.8 µM (active) in test [6]; 29.8 µM (active) in test [8]. Further, the Potency entry in test [7] and in test [10] was “inactive” each time.

Regarding `O=C(c1ccc(F)cc1)C1CCN(CCn2c(=S)[nH]c3ccccc3c2=O)CC1`, the Potency in [2] is 18.8 µM (active); in test [3], 6.68 µM (active). The Potency entry in test [10], in test [5] and in [8] was “inactive” each time.

As to `COC(C)OC`, the Potency entry in [2], in test [9], in test [3] and in [5] was “inactive” in each case.

On to `COc1ccnc(CS(=O)c2nc3ccc(OC(F)F)cc3[nH]2)c1OC` (centres undefined), for which the Potency result in [1], in test [4] and in test [5] was “inactive” in each case.

As to `C#CCN(C)CCCOc1ccc(Cl)cc1Cl`, the Potency entry in [1], in test [9] and in test [5] was “inactive” each time.

Turning to `O=C(CS)Nc1ccccc1`, the Potency was 11.9 µM (active) in test [2], 21.1 µM (active) in test [9] and 18.8 µM (active) in test [3].

With `CC1=CCCC(C)(C)C12CCC(C)O2` (centres undefined), the Potency result in test [1], in test [4] and in [5] was “inactive” each time. In test [3], the Potency was 13.7 µM (active).

With `C[N+](C)(C)CCOC(=O)CCC(=O)OCC[N+](C)(C)C`, the Potency entry in [2], in test [9], in test [3] and in test [5] was “inactive” each time.

For the molecule `CC(C)(O)c1ccc(CNC(=O)c2cccnc2Oc2ccc(F)cc2)cc1`, the Potency entry in test [1] and in test [5] was “inactive” throughout.

For the molecule `CC(=O)c1cccc([N+](=O)[O-])c1`, the Potency entry in [1], in test [4] and in test [5] was “inactive” throughout.

Take `S=C([S-])NCCNC(=S)[S-].[Mn+2]`: the Potency entry in test [1], in test [4] and in [5] was “inactive” each time. Also, the Potency in test [3] is 61.1 µM (active).

Consider `CCCCCCCCCCCCCCCCCCOS(=O)(=O)O`, for which the Potency result in test [3], in test [4] and in test [5] was “inactive” in each case.

Take `O=[N+]([O-])c1ccc2[nH]ncc2c1`: the Potency entry in test [1], in test [3], in test [4] and in test [5] was “inactive” throughout.
